A selection: hits, their analogues and other compounds. The true share with any hit is near 2%.
LGR2 antag – blocks bursicon-induced cAMP signaling via Drosophila LGR2. HEK293 LGR2, CRE-luciferase, bursicon-stimulated, 4 h. inhibition, % at 9.99 µM. 0.35% of 380,000 active. AID 720647;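 active = drop in luminescence signal, shown as inhibition above about 50% in the replicate tests, limit read from the data, passing the limit was not always enough; inconclusive = probably only some replicates passing the limit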;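 note: agonist challenge used bursicon conditioned medium at about half maximal strength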
EWS-Fli block – blocks EWS/Fli oncoprotein-driven transcription. A673 NR0B1-luciferase reporter, viability-normalised. inhibition, % at 12.6 µM. 0.67% of 350,000 active;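 active = mean inhibition of at least 50% after viability correction, with every replicate also passing that limit; inconclusive = mean reaches 50% but only one of two replicates passes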;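 note: firefly luciferase signal divided by Alamar Blue viability fluorescence both relative to DMSO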
PAX8 inh HTS – lowers PAX8-driven luciferase in RMG-I cells. inhibition, % at 12.6 µM. AID 652154. 1.2% of 360,000 active. RMG-I TPO-luciferase reporter, SteadyGlo, 24 h;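 active = mean replicate inhibition at least 60% with every replicate also reaching 60%; inconclusive = only one of the two criteria is met; inactive = mean below 60% and not all replicates reaching 60%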;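 note: luciferase light reporting Pax8 driven TPO promoter activity; plate controls were median of neutral control wells for no effect and mitoxantrone controls for full effect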
CF NFkB inh – blocks PAF-induced NF-kB reporter in cystic fibrosis cells; KKLEB NF-kB-GFP reporter, GFP fluorescence overnight; inhibition, % at 5 µM; 0.86% of 360,000 active;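 active = at least 50% inhibition at 5 µM, scaled per plate between neutral and stimulator controls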;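 note: PAF is a Pseudomonas aeruginosa culture filtrate used as stimulus; plate controls were PAF-stimulated DMSO wells for no effect and unstimulated DMSO wells for full effect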
Shn3 3UTR inh – reduces Shn3 3'UTR luciferase signal in osteoblasts; Clone20 osteoblast Shn3 3'UTR firefly luciferase, 24 h; inhibition, % at 12.5 µM; 0.52% of 360,000 active;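 active = mean inhibition of at least 75% with every replicate also reaching 75%; inconclusive = mean inhibition at least 75% but some replicate below; inactive = mean inhibition below 75%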;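 note: 0% = median of neutral control wells and 100% = pilot-screen positive control compound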
KKLEB tox – reduces viability of KKLEB cystic fibrosis airway cells. activity change (cytotoxicity), % at 5 µM. 0.36% of 360,000 active. KKLEB CF airway cells viability, ATPlite luminescence, overnight; hits give low values; cells stimulated with P. aeruginosa culture filtrate;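 active = corrected activity change at or below -50% at 5 µM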
* marks the source's active call; other numbers are inactive results; u = inconclusive; x = no result shown; ! = not confirmed by another sample.

SMILES	LGR2 antag	EWS-Fli block	PAX8 inh HTS	CF NFkB inh	Shn3 3UTR inh	KKLEB tox
C[C@@H]1CN([C@@H](C)CO)C(=O)Cc2cc(NC(=O)Nc3ccccc3)ccc2O[C@@H]1CN(C)Cc1ccc(Cl)c(Cl)c1	-6	8	u	x	x	x
O=C(Cn1ncc(Cl)c(Cl)c1=O)NC1CCS(=O)(=O)C1 (stereo unspecified)	-8	1	27	-2	3	2
COc1ccc(NC(=O)Cn2nnc(C(=O)NCc3ccccc3)c2N)cc1Cl	x	x	x	17	21	-11
CCOC(=O)Nc1ccc2c(c1)C(=NNC(N)=S)c1ccccc1-2	83*	16	28	-104	2	16
O=S(=O)(c1ccc(Cl)cc1)n1ccc2cccnc21	x	x	10	16	98*	-16
C[C@H](CO)N1C[C@H](C)[C@@H](CN(C)C(=O)CCN(C)C)OCc2ccccc2-c2c(n(C)c3ccccc23)C1=O	-23	-4	65*	x	x	x
O=C(Nc1cccc(-c2ccc(N3CCCCC3)nn2)c1)C(F)(F)F	82*	x	95*	-2	82	-43
COC(=O)c1ccc2nc(C)cc(Nc3ccccc3C)c2c1	1	2	14	-21	10	-10
O=C(c1[nH]c(C(F)(F)F)nc1-c1ccccc1)N1CCN(c2ccccc2)CC1	3	65*	29	6	5	-12
Nc1ccc(-c2nc3ccccc3o2)cc1	-78	-53	-150	-16	-24	-2
COC(=O)c1cccc(-c2noc(-c3ccccc3F)n2)c1	-36	90*	46	-13	-29	-3
N/C(=N\OC(=O)c1ccccc1Cl)c1ccccn1	95*	54*	x	-17	43	-37
Cc1ccc(Nc2nc(NCc3ccco3)c3ccccc3n2)cc1	96*	-22	16	32	96*	-40
C/C(=N/Nc1ccc(C(=O)c2c(C)cc3ccccn23)cc1[N+](=O)[O-])c1ccc(O)cc1	1	18	x	34	48	-26
O=C(c1ccc(F)cc1)N1C[C@@H]2N[C@H](C1)C2c1ccc(-c2ccc(F)cc2)cc1 (stereo partly specified)	-4	0	84*!	x	x	x
COc1ccc(C#Cc2ccc3c(c2)O[C@@H](CN(C)C(=O)c2ccccn2)[C@H](C)CN([C@@H](C)CO)S3(=O)=O)cc1	18	3	65*	x	x	x
CC(C)c1ccc2c(c1)CCC1C(C)(CN)CCCC21C (stereo unspecified)	1	59*	41	13	29	-13
Cc1ccc(-c2ccc([C@H]3[C@@H](CO)N4CCCCN(C(=O)Nc5cccc(F)c5)C[C@@H]34)cc2)cc1	5	20	11	x	x	x
CCOC(=O)c1c(C)[nH]c(C(=O)OCC(=O)NC(C)(C)C)c1C	9	-5	17	4	16	12
CNC[C@@H]1Oc2ccc(NC(=O)Nc3ccc(C(F)(F)F)cc3)cc2CC(=O)N([C@H](C)CO)C[C@@H]1C	-14	5	6	x	x	x
O=C(CC1CC1)Nc1ccc2c(c1)[C@H]1C[C@@H](CC(=O)N3CCc4ccccc4C3)O[C@@H](CO)[C@H]1O2	2	4	x	x	x	x
CN(C)c1ccnc2sc(C(N)=O)c(N)c12	34	x	x	91*	10	-36
C[C@H](CO)N1C[C@H](C)[C@@H](CN(C)S(=O)(=O)c2cn(C)cn2)OCCCC[C@H](C)Oc2ccc(NC(=O)C3CCCCC3)cc2C1=O	7	0	2	x	x	x
O=C(C1CC1)N1C[C@@H]2N[C@H](C1)C2c1ccc(-c2ccccc2F)cc1 (stereo partly specified)	88*!	11	87*!	x	x	x
CO[C@@H]1CN(C)C(=O)c2cc(NC(C)=O)ccc2OC[C@@H](C)N(Cc2cncnc2)C[C@@H]1C	-19	-3	x	x	x	x
SMILES	LGR2 antag	EWS-Fli block	PAX8 inh HTS	CF NFkB inh	Shn3 3UTR inh	KKLEB tox
Cc1ccccc1-c1ccc2c(c1)O[C@H](CN(C)C(=O)Nc1ccc(C(F)(F)F)cc1)[C@H](C)CN([C@H](C)CO)S2(=O)=O	-8	15	83*	x	x	x
COc1ccc(S(=O)(=O)N2CCCCN3[C@H](CO)[C@H](c4ccc(C5=CCCCC5)cc4)[C@H]3C2)cc1	x	0	65*	x	x	x
Cc1noc(C)c1NC(=O)N(C)C[C@@H]1Oc2ncc(C#CC(C)C)cc2C(=O)N([C@H](C)CO)C[C@@H]1C	-33	6	x	x	x	x
C[C@H]1CN([C@@H](C)CO)C(=O)Cc2cc(NC(=O)Nc3ccc4c(c3)OCO4)ccc2O[C@H]1CN(C)S(=O)(=O)c1ccc(F)cc1	15	53*	x	x	x	x
[O-][N+]1=c2ccc(Nc3ccccc3)cc2=NC12CCCCC2	x	x	11	85*	-7	-45
O=C1OCC2=C1C(c1ccc(F)cc1)c1cc3c(cc1N2)OCO3 (stereo unspecified)	x	67*	72*	59*	28	-18
CN1CCCCN2[C@H](C1)[C@@H](c1ccc(-c3cccnc3)cc1)[C@@H]2CO	-7	-7	9	x	x	x
COc1ccc(/C=C2\SC(=S)N(CCC(=O)Nc3cccc(O)c3)C2=O)cc1OC	-17	-35	2	24	-15	-13
O=C(CCN1CCCCC1)NCC[C@H]1CC[C@H](NC(=O)c2ccc(F)cc2)[C@@H](CO)O1	-11	-10	26	x	x	x
CC(C)C1C(=O)N(Cc2cn(CCC3OCCO3)nn2)CCS(=O)(=O)N1Cc1ccc(-c2ccc(Cl)c(Cl)c2)cc1 (stereo unspecified)	18	-1	13	31	89*	-9
O=C(NCc1ccco1)C1Cc2c(-c3cccc(F)c3)ccnc2O1 (stereo unspecified)	-22	54*	31	18	21	-11
O=C(Nc1cccc(F)c1)N1CC(=O)N2[C@H](CO)[C@@H](c3ccc(C#Cc4cccnc4)cc3)[C@@H]2C1	17	x	x	x	x	x
CC1(C(=O)NCc2cccc(C(F)(F)F)c2)CCN1Cc1ccc(-c2ccccc2)o1 (stereo unspecified)	8	12	74*	18	30	2
C[C@@H]1CN([C@@H](C)CO)C(=O)c2cc(NC(=O)Nc3ccc(C(F)(F)F)cc3)ccc2O[C@H]1CN(C)Cc1ccc(C(F)(F)F)cc1	-1	-6	70*	x	x	x
COc1cc(/C=N/NC(=O)c2ccc(CN3C(=O)c4cccc5cccc3c45)cc2)cc(OC)c1O	6	5	98*	-7	8	5
Cc1cc2nc(-c3ccc[nH]c3=O)[nH]c2cc1C	78*	62*	57	-15	19	-22
CCCN1[C@@H]2Cn3c(ccc(C4=CCCCC4)c3=O)[C@H]1[C@@H](C(=O)N1CCOCC1)[C@@H]2CO	-2	-1	5	x	x	x
COc1ccc(C(=O)/C(C#N)=N/Nc2ccc([N+](=O)[O-])cc2)cc1	13	10	90*	56*	89*	-33
CCOC(=O)c1c(C)oc2c1C(=O)c1ccccc1C2=O	7	-24	-41	76*	20	-24
O=C(C[C@H]1CC[C@H](NC(=O)C2CC2)[C@H](CO)O1)NCC1CC1	-5	-2	x	x	x	x
